The panel holds about 79,000 compounds, 15% with a hit somewhere; the sample as a whole holds those more often. Unmarked numbers belong to inactive results. Activity calls are given as the source filed them. Cut-off read from the data, not from the text of the source: active = growth inhibition above about 70%; inactive = the rest.
Experiments:
[1] = NCI Yeast Anticancer Drug Screen. Data for the rad50 strain (AID 155);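 note: 0% = growth of vehicle-only cultures of the same strain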; details: S. cerevisiae rad50 strain growth inhibition; at 50.0 µM; hits give high values
Method in brief: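 Cells are treated with compound, grown, and their growth is then scored against vehicle-only cultures of the same repair-deficient yeast strain.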

[2] = NCI Yeast Anticancer Drug Screen. Data for the mec2-1 strain (AID 157); details: S. cerevisiae mec2-1 strain, at 50.0 µM, hits give high values
Method in brief: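 mec2-1 yeast strain, carrying an alteration in DNA damage repair or cell cycle control, was exposed to compounds; growth inhibition was measured relative to vehicle-treated controls.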

[3] = NCI Yeast Anticancer Drug Screen. Data for the sgs1 mgt1 strain (AID 161);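 note: 0% = growth of cultures given vehicle only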; details: S. cerevisiae sgs1 mgt1 strain, at 50.0 µM, hits give high values
Method in brief: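 Percent growth inhibition was derived by comparing compound-exposed mutant yeast with vehicle-exposed cultures. The strain carries alterations in DNA damage repair.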

[4] = NCI Yeast Anticancer Drug Screen. Data for the cln2 rad14 strain (AID 165);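 note: 0% = growth equal to vehicle treated cultures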; details: S. cerevisiae cln2 rad14 strain, at 50.0 µM, hits give high values
Method in brief: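 Yeast carrying cln2 and rad14 alterations (cell cycle control and DNA damage repair) were exposed to compounds. Growth inhibition was measured against vehicle-treated controls.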

[5] = NCI Yeast Anticancer Drug Screen. Data for the bub3 strain (AID 167); details: S. cerevisiae bub3 mutant strain, at 50.0 µM, hits give high values
Method in brief: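 Part of a panel of yeast mutants defective in DNA damage repair or cell cycle regulation. Each strain is grown with compound, and inhibition is calculated relative to solvent-treated cultures.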

[6] = NCI Yeast Anticancer Drug Screen. Data for the mlh1 rad18 strain (AID 175); details: S. cerevisiae mlh1 rad18 strain growth inhibition; at 50.0 µM; hits give high values
Method in brief: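 Growth inhibition of the yeast strain was measured after compound exposure and expressed relative to vehicle-treated controls. The strain carries defined defects in DNA damage repair.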

| Compound | growth inhibition [1] | growth inhibition [2] | growth inhibition [3] | growth inhibition [4] | growth inhibition [5] | growth inhibition [6] |
| --- | --- | --- | --- | --- | --- | --- |
| COc1ccc(C(=O)N/N=C/c2ccccc2)cc1 | 8.3% | -10.8% | -7.7% | 6.85% | 2.6% | -18.1% |
| CCC(=O)c1ccc([N+](=O)[O-])cc1 | -14.2% | -18.2% | -24.7% | -59.4% | 1.95% | -10.2% |
| O=C(O)c1ccccc1CC(Cc1ccccc1)C(=O)O (centres undefined) | -14.7% | -3.4% | -10.9% | -8.5% | -12.4% | 14% |
| O=C1c2ccccc2C(=O)N1CCNc1ccccc1[N+](=O)[O-] | -9.25% | -12.2% | 7% | -22.9% | 6.5% | -19.2% |
| N#CC1CC=CCN1CCc1ccccc1 (centres undefined) | -9.5% | -5.75% | -4.95% | 42.5% | 20.7% | 7.5% |
| Cc1nc2ccccc2c(=O)n1C(C)(C)CCl | 10.1% | 30.6% | 11.1% | -14.7% | 30.3% | 19.9% |
| CNCCC(C(=O)O)c1ccccc1 (centres undefined) | -12.1% | -7.25% | 9.15% | -28.2% | -2.6% | 9.1% |
| Cc1cc(C)c(C(=O)c2cccc(Cl)c2)c(C)c1 | -13% | 4.7% | 5.55% | -56.9% | 34.4% | 22% |
| CC(=O)Oc1cc(OC(C)=O)c2c(c1C)CC[C@@H]1[C@@H]2CC[C@]2(C)[C@@H](OC(C)=O)CC[C@@H]12 | 18.1% | 10.1% | -0.25% | -17% | -5.3% | 34.3% |
| COc1nc2[nH]c(C)cc(=O)c2c2ccccc12 | 16.4% | 14.8% | 1.45% | -26.8% | -7% | 2.8% |
| Cc1cc2oc3ccccc3c(=O)c2c(C)c1Cl | -18.1% | 5.1% | -9.65% | -3.1% | 10.4% | -3.6% |
| c1ccc(P(CCNCCP(c2ccccc2)c2ccccc2)c2ccccc2)cc1 | -16% | 11.8% | 8.6% | 10.3% | 2.25% | 6.75% |
| COc1ccc(C(=O)c2ccc(OC)c3ccccc23)c2ccccc12 | -7.3% | -5.8% | -1.2% | -22.9% | 3.35% | 4.25% |
| c1ccc(Oc2ccc(-c3ccccc3)cc2)cc1 | -28.9% | -52.9% | 1.8% | -7.85% | -8.55% | -31.3% |
| CC1CC(=O)Nc2nc(N)ncc21 (centres undefined) | 19.4% | 21.8% | 15.7% | -3.8% | 7.75% | 3.9% |
| CN(/N=C/C=N/N(C)C1=NCCCN1)C1=NCCCN1 | -0.95% | 1.15% | 3.8% | 9.1% | 13.2% | -6.35% |
| CC(C)CCCC(C)C1CCC2C3CCC4CC(O)C5(CC4(C)C3CCC12C)SCCS5 (centres undefined) | 41% | 10.9% | 15.1% | 18.4% | -6.35% | 18.4% |
| COC(=O)CCCC(NC(=O)c1ccc([N+](=O)[O-])cc1)C(=O)OC (centres undefined) | 19.1% | -9.45% | 13.9% | 5.45% | 13.7% | 14.9% |
| Cc1cc(C)[n+](C)c2cc3ccccc3cc12 | 26.4% | -20.2% | 20.9% | 44.2% | -8.55% | -28.5% |
| Oc1ccc(-c2ccc(Br)cc2)cc1 | -25.1% | -6% | -14.4% | -2% | -31.8% | -14.8% |
| N/N=C1\C(=O)N(Cc2ccccc2)C(=O)C1C(=O)NCc1ccccc1 (centres undefined) | 7.5% | 13.8% | 3.4% | -36.8% | 19.4% | 3.5% |
| CC1(C)CCCc2c(-c3ccccc3)cc3c4ccccc4cc[n+]3c21 | -8.5% | -5.55% | -14.6% | -21.6% | -5% | -14.1% |

| Compound | growth inhibition [1] | growth inhibition [2] | growth inhibition [3] | growth inhibition [4] | growth inhibition [5] | growth inhibition [6] |
| --- | --- | --- | --- | --- | --- | --- |
| O=c1[nH]c2ccc(Br)cc2cc1Br | 21.9% | -9% | 0.3% | 6.65% | 2.45% | 20.8% |
| CCCCS(=O)(=O)Cc1ccccc1 | 1.75% | -0.55% | -1.25% | -14.1% | 0.3% | -17.4% |
| CCCSc1n[nH]c(=S)c2nc[nH]c12 | -2% | -24.3% | -14.8% | -5.5% | -21.8% | -1.15% |
| CC(=O)N=C1N(/C=C2\C(=O)Oc3ccccc3C2=O)C(=O)/C(=C/c2ccc(OC(C)=O)cc2)N1C | -9.55% | -17% | -14.9% | 12.9% | 1.05% | 0.75% |
| CC(=O)C1CCC2C3C=C(C)C4=CC(=O)CCC4(C)C3(F)C(=O)CC12C (centres undefined) | 13.8% | -12.2% | 6% | -13.1% | 14.2% | 15.9% |
| CC(Br)C1=CC(c2ccccc2)(c2ccccc2)c2ccccc21 (centres undefined) | 97% (active) | 98% (active) | 97.9% (active) | 96.8% (active) | 97.3% (active) | 96.7% (active) |
| CCOC(=O)/C=C/C(=O)N(C)c1ccccc1 | -12.2% | -7.15% | -5.3% | -0.5% | -12.7% | -18.6% |
| O=c1oc2ccc([N+](=O)[O-])cc2cc1-c1csc(-c2ccccc2)n1 | 3% | -9.35% | -7.05% | 7.45% | -26.3% | -48.8% |
| CC1CC(C)(C)OC(c2ccc(Cl)cc2)O1 (centres undefined) | 9.35% | -5.85% | -9.6% | -52.5% | -12.4% | -9.1% |
| O=C1CCC(c2nc3ccccc3o2)C(=O)N1 (centres undefined) | -5.1% | -20.5% | -10.6% | 0.65% | -11.2% | -13.7% |
| COc1ccc(OC)c(COC(=O)c2ccccc2)c1COC(=O)c1ccccc1 | 26.1% | 3.9% | 20.2% | 4.2% | 1.6% | 5.7% |
| COc1c(O)c2ccccc2c2cc(O)ccc12 | 6.8% | 25.1% | 23.6% | -14.2% | 56.4% | 10.2% |
| OCC1CCN(CCOCc2ccccc2)C1 (centres undefined) | 9.25% | -0.4% | -2.3% | -32.5% | -7.05% | 7.6% |
| C=C1C(C(=O)O)C1C(=O)O (centres undefined) | 4.2% | -11.8% | 20.4% | 3.6% | 2.9% | -2.25% |
| CC1(C)CCC2(C)CC=C3C(C)(CCC4C3(C)CCC3C(C)(C)C(O)CCC43C)C2C1 (centres undefined) | 0.9% | -4.2% | -23.2% | -10.3% | -18% | -10.4% |
| c1ccc2cc(SSc3ccc4ccccc4c3)ccc2c1 | -30.1% | -23.8% | -15.9% | 0.1% | -17.2% | -4.85% |
| NC(=O)NC1CC1c1ccccc1 (centres undefined) | -6.6% | 4.1% | -2.7% | 22.1% | -10.3% | -1.45% |
| CC(Cl)(CO)CCl (centres undefined) | 5.45% | 9.5% | -2.65% | 4.05% | -6.4% | 2.05% |
| Clc1ccc(N=Nc2ccccc2)cc1 | -2.45% | 12.3% | 4.4% | -14.7% | 1.7% | 5.25% |
| CC(C(=O)O)C(C)C(=O)O (centres undefined) | 3.3% | 4.15% | 9.8% | 6.45% | 5.1% | 14.2% |
| CCCCOC(=O)C(=O)OCCCC | 13.7% | -2.9% | 3.75% | 14.8% | 21.1% | 17.2% |
| CCOC(=O)C/C(C)=N\NC(N)=O | 38.2% | 42.5% | 44.8% | 18.2% | 26.1% | 42.8% |
